# Laboratory results: PubChem BioAssay AID485290 (National Center for Advancing Translational Sciences (NCATS), 2010)
# Values joined by “and” are separate entries in the source; they are usually repeats but may differ in a detail not shown here. Identical values can stand only once. In all, about 350,000 compounds went through this assay and about 990 (0.28%) were called active. About 2% were inconclusive and are not listed. Calls follow the shape of the dose curve; as a rule, active = well fitted inhibition curve with a large enough effect; inconclusive = small, poorly fitted or top-dose-only effect; inactive = no such curve, though single readings can be large or run the other way. This excerpt belongs to a sample that is enriched for actives. Where a structure was tested more than once in an assay, its records may differ in their call.
# Biological target: Tyrosyl-DNA phosphodiesterase 1 (Homo sapiens) (UniProt Q9NUW8)
# Sequence (Q9NUW8 whole entry, looked up): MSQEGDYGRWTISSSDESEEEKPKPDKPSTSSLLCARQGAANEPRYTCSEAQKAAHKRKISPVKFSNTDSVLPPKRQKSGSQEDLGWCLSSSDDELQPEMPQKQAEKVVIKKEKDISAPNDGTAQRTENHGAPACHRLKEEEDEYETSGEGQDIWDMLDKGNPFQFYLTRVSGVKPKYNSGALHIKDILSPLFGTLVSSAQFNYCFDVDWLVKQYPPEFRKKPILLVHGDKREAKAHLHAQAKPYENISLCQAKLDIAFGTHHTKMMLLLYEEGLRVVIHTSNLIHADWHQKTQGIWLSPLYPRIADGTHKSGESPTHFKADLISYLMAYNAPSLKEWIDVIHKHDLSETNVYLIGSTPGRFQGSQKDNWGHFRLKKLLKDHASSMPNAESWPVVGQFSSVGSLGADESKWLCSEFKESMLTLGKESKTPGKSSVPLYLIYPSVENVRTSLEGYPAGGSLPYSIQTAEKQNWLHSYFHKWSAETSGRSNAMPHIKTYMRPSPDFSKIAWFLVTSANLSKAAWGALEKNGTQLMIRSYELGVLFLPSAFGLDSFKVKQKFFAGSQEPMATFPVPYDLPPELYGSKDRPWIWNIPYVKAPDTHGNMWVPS
# Assay: qHTS Assay for Inhibitors of Tyrosyl-DNA Phosphodiesterase (TDP1); also: nearly all actives have a fitted effect of over 40% in size
# Conditions: recombinant TDP1, AlphaScreen DNA substrate cleavage; series mostly up to 130 µM; activity change, negative = inhibition: at the top concentration
# Description: NIH Molecular Libraries Probe Production Network [MLPCN]
# NIH Chemical Genomics Center [NCGC]
# Assay Provider: Yves Pommier and Christophe Marchand, National Cancer Institute
# Assay Title: qHTS Assay for Inhibitors of Tyrosyl-DNA Phosphodiesterase (TDP1); also: nearly all actives have a fitted effect of over 40% in size
# Human tyrosyl-DNA phosphodiesterase I (Tdp1) is a rational anticancer target because this enzyme is involved in the repair of DNA lesions created by the trapping of human DNA topoisomerase I (Top1) following treatment by anticancer agents such as camptothecins. Recombinant Tdp1 was expressed and purified from E. coli in the laboratory (Anthony et al, Nucleic Acids Research, 2007, Vol. 35, 4474-4484). A Tdp1 DNA substrate bearing a 5' biotin and a 3' phospho-tyrosine was obtained by custom synthesis. This oligonucleotidic DNA substrate was subsequently coupled to a fluorescein isothiocyanate (FITC) group via the free amino group present on the phospho-tyrosine. Tdp1 was screened against the NCGC small molecule library using the AlphaScreen (AS) detection method in which a streptavidin donor AS bead is bound at the 5' end and an anti-FITC AS acceptor bead is bound at the 3' end of the DNA oligonucleotidic substrate. In the presence of Tdp1, the enzyme cleaves the tyrosine-FITC group, leaving a 3' end phosphate on the DNA substrate. This cleavage reaction results in a loss of signal in AS.
# [1] 3 ul of buffer is dispensed in columns 3 & 4 as negative control (no enzyme and maximum signal),
# [2] 3 ul of enzyme (1 nM final) is dispensed in columns 1,2, 5-48,
# [3] 1 ul of substrate (15 nM final) is dispensed throughout the plate,
# [4] 1 ul of AS donor/acceptor bead mix (10 ug/ml final) is dispensed throughout the plate
# 3 ul of Tdp1 enzyme is dispensed to 1536-well Kalypsys black solid bottom plates. Compounds and controls (23 nl) are transferred via Kalypsys Pin Tool. The plates are incubated for 15 min at room temperature, and then 1 ul of substrate is added to start the reaction. After 5 min incubation at room temperature, 1 ul of AS donor/acceptor bead mix is added and the plates are further incubated for 10 min at room temperature. The detection is then performed on a PerkinElmer Envision reader.
# % is scaled to controls: 0 for no effect and ±100 for the full control effect; potency is read from the fitted curve at half-maximal effect.
Compound,"activity change, negative = inhibition",Potency
N#Cc1nc(Nc2cc(F)cc(Cl)c2)nc(NC2CCCC2)n1,-1.72% (inactive),
COc1ccc(/C=C2\SC(=S)N(CCC(=O)Nc3ccccn3)C2=O)cc1OC,5.5% [at 0.0935 µM] (inactive),
Oc1ccc(Cl)cc1C1C=C(c2ccc3c(c2)OCO3)NC(c2c(F)cccc2Cl)N1 (configuration not stated),3.95% (inactive),
CC1CC(C)CN(c2oc(-c3ccc(OCc4ccc(Cl)cc4)cc3)nc2C#N)C1 (configuration not stated),5.48% (inactive),
O=C(Nc1ccc(F)cc1F)c1ccc2c(=O)n3c(nc2c1)CCCCC3,0% (inactive),
COc1cccc(C(=O)NC2CCN(C#N)CC2)c1,1.27% (inactive),
CCOC(=O)c1scc(-c2ccccc2)c1S(=O)(=O)Nc1ccccc1F,1.95% (inactive),
O=c1nc(N/N=C/c2ccco2)cn[nH]1,,31.6 µM (active)
O=C(COC(=O)c1cccs1)NCc1cccs1,-0.673% (inactive),
CC(C)c1ccc(C2CC(=O)N3CN(C4CCCCC4)CSC3=C2C#N)cc1 (configuration not stated),4.65% (inactive),
COc1ccc(CCn2c3c(c(=O)[nH]c2=S)CN(C(C)C)CN3)cc1OC,1.97% (inactive),
CC1(C)C(=O)Nc2ccccc2N1C(=O)COC(=O)Cn1cnc2ccccc2c1=O,3.91% [at 56.1 µM] (inactive),
O=S1(=O)N=C(Oc2cccc(Br)c2)c2ccccc21,1.26% (inactive),
COc1ccc(-c2nc3sc(CCNC(=O)C(C)(C)C)c(C)n3n2)cc1,2.6% (inactive),
Cc1cccc(Nc2nc(-c3ccccc3)cs2)n1,8% (inactive),
Cn1cccc1/C=C1\SC(=O)N(CC(=O)Nc2ccc(F)cc2)C1=O,5.97% (inactive),
Cc1cc(/C=C2\SC(=Nc3ccc(N4CCOCC4)cc3)N(C)C2=O)c(C)n1-c1cccnc1,5.26% (inactive),
Cc1ccccc1NC(=O)CSc1nc2ccc(Nc3nc(N4CCOCC4)nc(N4CCOCC4)n3)cc2s1,2.22% (inactive),
C=CC1=C(C(=O)O)N2C(=O)[C@@H](NC(=O)/C(=N\OCC(=O)O)c3csc(N)n3)[C@H]2SC1,,14.1 µM (active)

Compound,"activity change, negative = inhibition",Potency
Cn1c(COc2ccccc2C(C)(C)C)nc2ccccc21,0% (inactive),
Cc1ccc(-c2nn3c(=O)cc(CN4CCN(C(=O)Nc5cccc(C(F)(F)F)c5)CC4)nc3s2)cc1,8.11% (inactive),
C=CCCN(C(Cc1ccccc1)C(=O)OC)S(=O)(=O)c1cc(Br)ccc1Br (configuration not stated),-9.71% (inactive),
C=Cc1ccc(C(=O)N2CCCC(CCC(=O)N3CCN(c4ccccn4)CC3)C2)cc1 (configuration not stated),,1.26 µM (active)
Cc1ccc(NC(=O)CSc2nc(CSc3ccc(C)cc3)cc(=O)[nH]2)cc1,0% (inactive),
COc1cccc(NC(=O)c2ccc3nc(CCc4ccccc4)oc3c2)c1,4.14% (inactive),
COc1ccc(-c2nn(-c3ccccc3)cc2/C=C2/SC(=S)N(CCCC(=O)O)C2=O)c(C)c1,,39.8 µM (active)
COc1ccc(-c2c3c(=O)n(C)c(=O)n(C)c3c3c(C)nc4ccccc4n23)cc1,2.12% (inactive),
CC(C)c1ccc(NC(=O)c2ccc(Cn3nc(N4CCN(c5ccccc5)CC4)ccc3=O)o2)cc1,0% (inactive),
CN(C)c1ccc(C(CNS(=O)(=O)c2cc(F)ccc2F)N2CCOCC2)cc1 (configuration not stated),8.75% (inactive),
COc1ccc(NC(=O)CSc2nc(NS(=O)(=O)c3ccc(C)cc3)cc(=O)[nH]2)cc1,,20 µM (active)
CC1(C)CCc2cc(S(=O)(=O)N3CCN(c4nc(-c5cccs5)nc5ccccc45)CC3)ccc2O1,1.18% (inactive),
Cc1ccc2ccc3c(c2n1)NS(=O)(=O)c1ccccc1-3,3.91% (inactive),
Cc1cc(C)c2oc(-c3cccc(NC(=O)c4cccc(F)c4)c3C)nc2c1,5.81% (inactive),
CN1C(=O)/C(=C\c2ccc(-c3ccccc3)o2)SC1=S,8.48% (inactive),
CC(=O)NS(=O)(=O)c1ccc(NC(=O)C2C3C=CC(C3)C2C(=O)O)cc1 (configuration not stated),,79.4 µM (active)
COC(=O)c1ccccc1NC(=O)c1ccc(C#N)cc1,-0.089% (inactive),
Oc1c(C(c2ccc(F)cc2)N2CCN(Cc3ccccc3)CC2)sc2nc(-c3ccco3)nn12 (configuration not stated),2.6% (inactive),
O=C(O)CCC(=O)N(Cc1cccs1)Cc1cccs1,,70.8 µM (active)

Compound,"activity change, negative = inhibition",Potency
COC(=O)c1ccccc1NC(=O)c1ccc2c(=O)n3c(nc2c1)CCCCC3,5.06% (inactive),
Cc1nn(C)cc1N1C(=O)c2cccc3c(N)ccc(c23)C1=O,3.53% (inactive),
COC(=O)Cc1ccc(N(Cc2ccccc2F)S(=O)(=O)c2ccc(Br)cc2)cc1,5.26% (inactive),
Fc1ccccc1Oc1ncnc2c1oc1ccccc12,-2.45% (inactive),
CO/N=C(\C(=O)N[C@@H]1C(=O)N2C(C(=O)O)=C(COC(C)=O)CS[C@H]12)c1csc(N)n1 (stereo in doubt),,inactive and 10 µM (active) and 20 µM (active)
NC(=O)CSc1nnc(NC(=O)c2ccc(Br)o2)s1,,56.2 µM (active)
COc1ccc(C2Nc3ccccc3C(=O)N2Cc2ccc(Cl)cc2)cc1COc1ccc(NC(C)=O)cc1 (configuration not stated),-0.0444% (inactive),
Oc1ccc(Br)cc1C1C=C(c2ccc3c(c2)OCO3)NC(c2ccc(Cl)cc2)N1 (configuration not stated),2.78% (inactive),
Cc1cc(C)cc(C(=O)NC2C(=O)N3C(C(=O)O)=C(CSc4nnc(C)s4)CSC23)c1 (configuration not stated),-8.05% (inactive),
CCCCCC(=O)Nc1ccc(S(=O)(=O)Nc2ccc(Cl)nn2)cc1,3.43% (inactive),
COc1ccc(NC(=O)CSc2nc3ccccc3[nH]2)cc1,1.95% (inactive),
C=CC(COCc1ccccc1)N(Cc1ccccc1)S(=O)(=O)c1ccccc1Br (configuration not stated),-12.1% (inactive),
COc1ccc(C(=O)CSc2c(C(C)C)cnc3c2c(=O)n(C)c(=O)n3C)cc1,5.41% (inactive),
O=C(Nc1nc(-c2cccnc2)cs1)c1ccccc1F,-1.15% (inactive),
O=C(Nc1nnc(-c2ccc(Cl)cc2)o1)c1ccccc1Br,9.8% (inactive),
O=C(CSc1nc2ccccc2c(=O)[nH]1)Nc1nc(-c2ccc(Br)cc2)cs1,,12.6 µM (active)
CCOC(=O)c1sc2nc(CSc3ccccc3)[nH]c(=O)c2c1C,3.49% (inactive),
Cc1ccc(C)c(N2C(=O)N(Cc3c(F)cccc3Cl)c3ccccc3S2(=O)=O)c1,1.47% (inactive),
CN(C)S(=O)(=O)c1cccc(-c2nn(-c3ccccc3)cc2/C=C2\SC(=S)N(CC(=O)O)C2=O)c1,0% (inactive),
